Experiment [1] in a line: qHTS to identify inhibitors of the type 1 interferon - major histocompatibility complex class I in skeletal muscle: primary screen against the NCATS Mechanism Interrogation Plate v5.0 (MIPE) Libary (AID 1347411). Note: nearly all actives have a fitted effect of over 65% in size. Note: potency is the fitted concentration of half-maximal effect. An outline of the steps:
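Luminescence from HiBiT-tagged endogenous HLA-B*08:01 served as the MHC class I read-out. CRISPR-engineered C25cl48 human myoblasts received 4.0 ng/ml IFN-beta plus compound for 24 hrs, with an 11-point, 1:3 series topping at 46 uM final.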

Experiment [2] deals with Endonuclease 4 (Escherichia coli (strain K12)) (UniProt P0A6C1). The experiment in a line: Counterscreen for APE1 Inhibitors: qHTS Validation Assay for Inhibitors of Endonuclease IV (AID 1708). An outline of the steps:
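qHTS concentration-response format; LOPAC1280 tested under APE1-screen conditions. 2 nM enzyme, 15 min compound preincubation at RT, then 50 nM TAMRA/BHQ-2 abasic substrate; kinetic fluorescence read, three reads at 60 s intervals.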
(A counterscreen serves to expose hits that act by an unwanted route or on another target.)

A short description of experiment [3]: qHTS for differential inhibitors of proliferation of Plasmodium falciparum line 3D7 (AID 1876). Note: potency is the fitted concentration of half-maximal effect. For orientation: qHTS replaces the single test concentration by a dilution series.
Experiment [4] is described as follows: qHTS for differential inhibitors of proliferation of Plasmodium falciparum line W2 (AID 1883).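 Note: parasites grown with compound for 72 h before lysis and staining.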 Note: potency is the fitted concentration of half-maximal effect. To be noted: Potency: Plasmodium falciparum W2 proliferation inhibition.
The target in experiment [5] is Ferritin light chain (Equus caballus) (UniProt P02791). The experiment in a line: qHTS Validation Assay for Identification of Novel General Anesthetics (AID 2323). Note: series mostly up to about 77 µM. An outline of the steps:
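Fluorescence at 535 nm (excitation 380 nm) reported loss of 1-AMA binding to horse-spleen apoferritin (10 uM) in PBS with 50% saturated 1-aminoanthracene, after 10 min room-temperature incubation with compound; values from Hill fits of normalized response.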

Experiment [6] deals with Voltage-gated inwardly rectifying potassium channel KCNH2 (Homo sapiens) (UniProt Q12809). Nature of the experiment: qHTS Assay for Small Molecule Inhibitors of the Human hERG Channel Activity (AID 588834).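 Note: top concentration of the series differs between compounds; lower thallium flux fluorescence means stronger hERG block; nearly all actives have a fitted effect of over 50% in size.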 An outline of the steps:
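hERG-BacMam U2OS, 2000 cells/well; 0.7X FluxOR loading 1 hr RT dark; cpd ~10 min 37 °C; stim buffer; FDSS fluorescence 2 min @ 1 s; AC50 Hill fit.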

Experiment [7] is described as follows: qHTS for differential inhibitors of proliferation of Plasmodium falciparum line D10 (AID 1877).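 Note: parasites grown with compound for 72 h before DNA staining.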 Note: potency is the fitted concentration of half-maximal effect.
Experiment [8] is described as follows: qHTS for differential inhibitors of proliferation of Plasmodium falciparum line HB3 (AID 1886).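 Note: parasites grown with compound for 72 h before SYBR Green readout.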 Note: potency is the fitted concentration of half-maximal effect. To be noted: Potency: Plasmodium falciparum HB3 proliferation inhibition.
Experiment [9] is described as follows: Quantitative high throughput screen for delayed death inhibitors of the malarial parasite plastid, 96 hour incubation (AID 488745). Note: nearly all actives have a fitted effect of over 70% in size. Note: potency is the fitted concentration of half-maximal effect. An outline of the steps:
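Infected erythrocytes were added to compound in Albumax-supplemented RPMI 1640 at 0.1% parasitemia and 2% hematocrit (final), incubated 96 h at 37 C under 5% CO2, then luciferase reagent was added and luminescence measured.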

Experiment [10] in a line: Quantitative high throughput screen for delayed death inhibitors of the malarial parasite plastid, 48 hour incubation (AID 488752). Note: nearly all actives have a fitted effect of over 65% in size. Note: potency is the fitted concentration of half-maximal effect. In outline: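 Readout is firefly luciferase luminescence from a reporter integrated into the parasite genome, with lower signal taken as inhibited growth. Infected red cells (0.1% parasitemia, 2% hematocrit final) are cultured with compound for one 48 h cycle at 37 C.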

Records with an inconclusive call do not appear. Activity calls are given as the source filed them. Calls come from the whole dose curve; as a rule, active = well fitted curve in the direction sought with a large enough effect; inconclusive = small, poorly fitted or top-dose-only effect, or another doubt; inactive = no such curve, though single readings can be large; an effect the other way counts as inactive or inconclusive.

Sequence of Ferritin light chain (Equus caballus) (P02791 2-175 limits assumed): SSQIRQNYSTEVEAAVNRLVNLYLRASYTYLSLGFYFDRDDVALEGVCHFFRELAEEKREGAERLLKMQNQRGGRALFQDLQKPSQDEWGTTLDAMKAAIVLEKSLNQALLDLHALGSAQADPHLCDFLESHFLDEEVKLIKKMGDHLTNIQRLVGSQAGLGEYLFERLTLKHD
Sequence of Voltage-gated inwardly rectifying potassium channel KCNH2 (Homo sapiens) (Q12809 whole entry, looked up): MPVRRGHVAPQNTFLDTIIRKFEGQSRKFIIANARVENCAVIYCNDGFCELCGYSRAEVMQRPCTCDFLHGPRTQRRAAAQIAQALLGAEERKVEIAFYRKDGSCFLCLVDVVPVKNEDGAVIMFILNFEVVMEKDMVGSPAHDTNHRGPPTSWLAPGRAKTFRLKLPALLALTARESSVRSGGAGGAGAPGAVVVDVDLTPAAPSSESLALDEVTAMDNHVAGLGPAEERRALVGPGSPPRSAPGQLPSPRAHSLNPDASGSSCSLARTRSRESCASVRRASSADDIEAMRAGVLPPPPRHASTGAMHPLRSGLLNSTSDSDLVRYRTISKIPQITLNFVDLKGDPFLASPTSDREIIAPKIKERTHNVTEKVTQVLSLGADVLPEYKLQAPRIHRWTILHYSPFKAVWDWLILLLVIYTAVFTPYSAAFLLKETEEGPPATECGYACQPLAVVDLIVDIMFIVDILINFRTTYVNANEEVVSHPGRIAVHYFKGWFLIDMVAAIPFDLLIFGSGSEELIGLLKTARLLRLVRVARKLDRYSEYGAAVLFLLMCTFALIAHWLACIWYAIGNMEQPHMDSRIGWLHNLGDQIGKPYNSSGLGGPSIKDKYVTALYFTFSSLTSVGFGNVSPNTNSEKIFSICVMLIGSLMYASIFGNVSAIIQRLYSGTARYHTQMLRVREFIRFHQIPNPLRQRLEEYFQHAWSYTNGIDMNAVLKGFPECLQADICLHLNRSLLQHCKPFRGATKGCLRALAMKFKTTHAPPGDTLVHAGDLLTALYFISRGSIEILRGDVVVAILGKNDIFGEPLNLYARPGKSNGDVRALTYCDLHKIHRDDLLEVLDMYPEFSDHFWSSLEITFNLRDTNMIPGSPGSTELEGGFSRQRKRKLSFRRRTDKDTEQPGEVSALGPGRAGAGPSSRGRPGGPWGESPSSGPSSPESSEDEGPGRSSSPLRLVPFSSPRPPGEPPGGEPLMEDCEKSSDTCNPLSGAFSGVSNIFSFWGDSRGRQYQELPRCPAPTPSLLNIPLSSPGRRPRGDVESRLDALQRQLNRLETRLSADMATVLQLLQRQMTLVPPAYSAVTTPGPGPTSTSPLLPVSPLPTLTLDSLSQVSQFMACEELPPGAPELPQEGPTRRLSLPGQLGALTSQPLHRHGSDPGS

As for `Cn1c(/C=C/CO)c(CO)c2c1C(=O)C=C(N1CC1)C2=O`, the Potency result in experiment [1] is “inactive”.

For the compound `Cc1[nH]ncc1-c1cc2nc([C@@H]3CC4CCN3CC4)[nH]c(=O)c2s1`, in experiment [1], the Potency is 7.39 µM (active).

As for `C/C=C(\C)C(=O)N[C@@H](c1ccccc1)[C@@H](O)C(=O)O[C@H]1C[C@@]2(O)[C@@H](OC(=O)c3ccccc3)[C@@H]3[C@]4(OC(C)=O)CO[C@@H]4C[C@H](O)[C@@]3(C)C(=O)[C@H](OC(C)=O)C(=C1C)C2(C)C`, the Potency entry in experiment [1] is “inactive”.

Regarding `O=C(O)CNC(=O)C1C(=O)N(C2CCCCC2)C(=O)N(C2CCCCC2)C1=O`, the Potency entry in experiment [1] was “inactive”.

As to `COc1cc2cc(c1Cl)N(C)C(=O)C[C@H](OC(=O)C(C)C)[C@]1(C)O[C@@H]1[C@H](C)[C@@H]1C[C@@](O)(NC(=O)O1)[C@H](OC)/C=C/C=C(\C)C2`, the Potency entry in experiment [1] is “inactive”.

As to `Cn1c(COP(=O)(NCCBr)NCCBr)cnc1[N+](=O)[O-]`, in experiment [1], the Potency result was “inactive”.

As to `CO/C1=C/C(C)=C\[C@@H](C)[C@@H](O)[C@@H](C)C/C(C)=C\C=C/[C@H](OC)[C@@H]([C@@H](C)[C@@H](O)[C@H](C)[C@@]2(O)C[C@@H](O)[C@H](C)[C@@H](C(C)C)O2)OC1=O`, the Potency result in experiment [1] is “inactive”.

For the compound `CC(=O)OC[C@H]1O[C@@H]([S-])[C@H](OC(C)=O)[C@@H](OC(C)=O)[C@@H]1OC(C)=O.CC[PH+](CC)CC.[Au]`, the Potency in [1] was 1.17 µM (active).

For `CCCCCCC(C)(C)c1cc(O)c2c(c1)OC(C)(C)C1CC=C(CO)C[C@H]21` (stereo partly drawn), the Potency in experiment [1] was 13.1 µM (active).

With `C[C@]12COC(=O)C[C@@H]1CC[C@@H]1[C@@H]2CC[C@@]2(C)[C@H]1CC[C@]2(C)O`, in experiment [1], the Potency entry is “inactive”.

As to `C=C(C)[C@@H]1CCC(C)=C[C@H]1c1c(O)cc(CCCCC)cc1O`, the Potency in experiment [1] is 33 µM (active).

For the compound `Cc1c(N)nc([C@H](CC(N)=O)NC[C@@H](N)C(N)=O)nc1C(=O)N[C@H](C(=O)N[C@@H](C)[C@H](O)[C@@H](C)C(=O)N[C@@H](C(=O)NCCc1nc(-c2nc(C(=O)NCCC[S+](C)C)cs2)cs1)[C@@H](C)O)C(O[C@H]1O[C@H](CO)[C@H](O)[C@@H](O)[C@H]1O[C@H]1O[C@H](CO)[C@@H](O)[C@H](OC(N)=O)[C@@H]1O)c1cnc[nH]1` (stereo partly drawn), in experiment [1], the Potency result is “inactive”.

For the compound `CN1C[C@@H](CS(=O)(=O)N(C)C)C[C@@H]2c3cccc4c3c(cn4C)C[C@H]21`, the Potency result in experiment [2], in [5] and in [6] was “inactive” in each case. The Potency in [3] was 3.98 µM (active); in experiment [4], 3.55 µM (active).

For the compound `CCCN(CCC)[C@@H]1CCc2c(F)ccc(O)c2C1`, the Potency result in experiment [2], in experiment [5] and in experiment [6] was “inactive” throughout. Also, the Potency in [3] is 1.58 µM (active); in experiment [7] it was 2.24 µM (active); in [4] it was 0.891 µM (active); in experiment [8], 1.41 µM (active); in experiment [9], 2.62 µM (active); in experiment [10], 2.62 µM (active).

As for `COc1cc(C=C(C#N)C#N)cc(O)c1O`, the Potency entry in [2], in experiment [5], in [9] and in experiment [6] was “inactive” throughout. Also, in experiment [4], the Potency was 10 µM (active).

Take `C=CCN1CC[C@@]2(C)c3cc(O)ccc3CC1[C@@H]2C`: the Potency result in experiment [2], in experiment [5], in [9], in [10] and in experiment [6] was “inactive” throughout. Also, the values for the Potency in [7] and in experiment [4] were 12.6 µM (active) and 6.31 µM (active), respectively.

In the case of `CC[C@@H](CO)NC(=O)[C@H]1C=C2c3cccc4c3c(cn4C)C[C@H]2N(C)C1`, the Potency entry in experiment [2], in experiment [5] and in experiment [6] was “inactive” throughout.

For `C#CCN(C)C(C)Cc1ccccc1` (stereo not drawn), the Potency entry in experiment [2], in [3], in experiment [7], in experiment [4], in experiment [8] and in [9] was “inactive” each time. The Potency entry in [10] and in experiment [6] was “inactive” throughout.

As for `C[N+]1(C)C2CC(OC(=O)C(CO)c3ccccc3)CC1C1OC12` (stereo not drawn), the Potency result in [2], in experiment [3], in [7], in [4], in experiment [8] and in experiment [5] was “inactive” in each case. Further, the Potency result in [9], in [10] and in experiment [6] was “inactive” each time.

The values above are taken from PubChem BioAssay (NCATS).
